From PubChem
Shown are actives, neighbours in structure and some others; about 0.59% of the full set was active somewhere.
Vif-APOBEC3G blk – inhibitors of Vif-APOBEC3G interaction | HeLa A3G-eYFP + Vif (tagged APOBEC3G with the HIV-1 protein that degrades it), YFP fluorescence, overnight | Potency, µM (titrated, usually from 46.1 µM), usual class: inhibitors | hit rate 0.076% among 410,000 | Q9HC16; also: nearly all actives have a fitted effect of over 60% in size
Target sequence (Q9HC16 whole entry, looked up): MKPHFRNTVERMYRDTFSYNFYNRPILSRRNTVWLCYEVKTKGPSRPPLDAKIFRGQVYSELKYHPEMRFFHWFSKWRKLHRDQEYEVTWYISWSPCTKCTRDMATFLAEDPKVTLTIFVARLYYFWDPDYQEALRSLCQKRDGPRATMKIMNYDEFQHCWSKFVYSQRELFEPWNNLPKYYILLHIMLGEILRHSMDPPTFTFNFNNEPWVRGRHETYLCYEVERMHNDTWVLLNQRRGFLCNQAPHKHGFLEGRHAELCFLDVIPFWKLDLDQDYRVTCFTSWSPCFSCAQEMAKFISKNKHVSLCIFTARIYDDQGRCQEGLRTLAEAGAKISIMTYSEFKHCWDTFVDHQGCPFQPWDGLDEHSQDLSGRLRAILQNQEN
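Read-out is eYFP fluorescence (Ex 488/Em 500-530) from Vif-expressing HeLa A3G-eYFP cells; more signal means A3G escaped Vif-mediated degradation. Cells plated overnight, compound pinned in, incubated overnight at 37 deg C.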
Vif-A3F inh – inhibitors of Vif-A3F interaction | HeLa A3F-eYFP + Vif (tagged APOBEC3F with the HIV-1 protein that degrades it), YFP fluorescence increase | Potency, µM (series often up to 46.1 µM) | hit rate 0.2% among 390,000 | AID 602313; also: nearly all actives have a fitted effect of over 65% in size
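HeLa cells stably expressing Vif plus C-terminally eYFP-tagged A3F were seeded, incubated overnight at 37 deg C, dosed with compound, incubated overnight again at 37 deg C. Yellow fluorescence (Ex 488/Em 500-530) reported blocked Vif-mediated A3F-eYFP degradation.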
LDHA inh – inhibitors of human lactate dehydrogenase A; P00338; purified LDHA, NADH/diaphorase-resazurin fluorescence; hits give low values; activity change, % (values are at about 110 or 230 µM); hit rate 0.15% among 480,000; AID 1347041; in the data active = activity change below about -30%; inconclusive = mostly about -25% to -30%
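LDH5 2 nM; NADH 0.06 mM, pyruvate 0.2 mM; 200 mM Tris pH 7.4, EDTA, Tween-20; 5 min RT. Detection: diaphorase 0.133 mg/mL + resazurin 37 µM, fluorescence ex540/em590 at 0 and 20 min; normalized to enzyme-free and DMSO wells.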
IDH1 R132H inh – inhibitors of human mutant IDH1 R132H; IDH1-R132H enzyme, NADPH consumption, diaphorase/resazurin fluorescence; Potency, µM (highest dose often 76.6 µM), actives largely listed as inhibitors; O75874; hit rate 0.093% among 390,000; also: nearly all actives have a fitted effect of over 65% in size
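IDH1-R132H (0.5 ug/mL) preincubated 30 min with compound, then NADPH (0.016 mM) and alpha-KG (2 mM) added; 80 min at RT, pH 7.5. Remaining NADPH coupled via diaphorase/resazurin to fluorescence (540/590 nm); concentration-response curves normalized to no-enzyme control.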
PTHR1 ag – activates the human parathyroid hormone receptor PTHR1 | HEK293 GP2 PTHR1 cells, GloSensor cAMP luminescence, 1 h | Potency, µM (titrated, usually from 115 µM), actives largely listed as activators | hit rate 0.075% among 410,000 | Q03431; also: nearly all actives have a fitted effect of over 55% in size
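HEK-293-derived GP2 cells expressing PTHR1 and a GloSensor cAMP reporter, 3,000/well, plated overnight, given luciferin plus IBMX (each 0.5 mM as added) for 1 h at 37 °C, then compound for 1 h at 37 °C. Luminescence was read after 15 min at room temperature.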
PINK1 expr mod – PINK1 expression modulation; PINK1 immunofluorescence, high-content cytometry, 24 h; Potency, µM (titrated, usually from 76.6 µM), actives largely listed as activators; hit rate 0.2% among 410,000; AID 624263; active = well fitted activation curve with a large enough effect; inconclusive = small, poorly fitted or top-dose-only effect; cell line not stated here; also: nearly all actives have a fitted effect of over 65% in size
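PINK1 protein, normally rapidly degraded, was detected by immunofluorescence after 24 hour compound treatment of a stable cell line. Titration data (5 concentrations) came from laser-scanning cytometry, with CCCP-treated wells as controls.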
IDH1 autofl – counter-screen for mutant IDH1 inhibitors: fluorescence interference; inhibition of signal, % at 51.2 µM; Resorufin detection reagent fluorescence interference, cell-free; shares compounds with IDH1 R132H inh; 750 tested, under 10 active
IDH1 WT – selectivity of mutant IDH1 inhibitors: human wild-type IDH1; shares compounds with IDH1 R132H inh; WT IDH1 enzyme, NADPH diaphorase/resazurin fluorescence; Potency, µM (top dose mostly 115 µM), hits mostly inhibitors; hit rate 9% among 750; also: nearly all actives have a fitted effect of over 55% in size
Target sequence (O75874 whole entry, looked up): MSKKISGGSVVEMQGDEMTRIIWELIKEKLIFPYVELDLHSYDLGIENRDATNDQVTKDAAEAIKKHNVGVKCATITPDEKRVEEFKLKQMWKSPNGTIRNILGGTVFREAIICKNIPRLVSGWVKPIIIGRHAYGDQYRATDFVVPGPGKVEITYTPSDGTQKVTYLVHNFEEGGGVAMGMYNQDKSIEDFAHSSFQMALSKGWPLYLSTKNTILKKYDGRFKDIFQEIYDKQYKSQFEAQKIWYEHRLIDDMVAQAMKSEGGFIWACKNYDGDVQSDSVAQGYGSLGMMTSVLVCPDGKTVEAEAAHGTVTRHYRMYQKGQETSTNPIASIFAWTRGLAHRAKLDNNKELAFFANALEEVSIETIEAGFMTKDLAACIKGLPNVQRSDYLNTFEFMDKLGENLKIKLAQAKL
IDH1 R132H conf – mutant IDH1 (human) inhibition, confirmed; shares compounds with IDH1 R132H inh; Potency, µM (top dose mostly 76.6 µM), actives largely listed as inhibitors; hit rate 83% among 750; AID 624002; IDH1 R132H enzyme, NADPH diaphorase/resazurin fluorescence; also: nearly all actives have a fitted effect of over 50% in size
Hits are given with their value. Unless noted, calls follow the shape of the dose curve; as a rule, active = well fitted curve in the direction sought with a large enough effect; inconclusive = small, poorly fitted or top-dose-only effect, or another doubt; inactive = no such curve, though single readings can be large; an effect the other way counts as inactive or inconclusive.

How did COc1ccc2nc(/C=C/c3cccc(O)c3)sc2c1 do in these assays?
LDHA inh: inactive

What do the screens show for `COc1ccc(Br)cc1CN1CCCC(C(=O)N2CCCCC2)C1` (stereo not drawn)?
Vif-APOBEC3G blk: inactive; Vif-A3F inh: inactive; LDHA inh: inconclusive; IDH1 R132H inh: inactive; PTHR1 ag: inactive; PINK1 expr mod: inactive

What do the screens show for `N#Cc1c(N)n(Cc2ccccc2)c(=O)c2cc([N+](=O)[O-])ccc12`?
Vif-APOBEC3G blk: inactive; Vif-A3F inh: inactive; LDHA inh: inactive; IDH1 R132H inh: inactive; PTHR1 ag: inactive; PINK1 expr mod: inactive

How did CCc1nc(N2CCN(C(=O)CCl)CC2)c2c3c(sc2n1)CC(C)CC3 (stereo not drawn) do in these assays?
Vif-APOBEC3G blk: inactive; Vif-A3F inh: inactive; LDHA inh: inactive; IDH1 R132H inh: inconclusive; PTHR1 ag: inactive; PINK1 expr mod: inactive; IDH1 autofl: inactive; IDH1 WT: 50.1µM; IDH1 R132H conf: 10µM

What do the screens show for `COc1ccc(Nc2nc3cc(C)ccc3cc2C#N)c(OC)c1`?
Vif-APOBEC3G blk: inconclusive; Vif-A3F inh: inconclusive; LDHA inh: inactive; IDH1 R132H inh: inactive; PTHR1 ag: inactive; PINK1 expr mod: inactive

Results for COc1cccc(N(C(=O)Cc2cccs2)C(C(=O)NC2CCCC2)c2ccncc2)c1 (stereo not drawn) ?
Vif-APOBEC3G blk: inactive; Vif-A3F inh: inactive; LDHA inh: inactive; IDH1 R132H inh: inactive; PTHR1 ag: inactive; PINK1 expr mod: inactive

Results for CC(C)=CCC/C(C)=C/CNC(=O)C[C@H]1C[C@H](C(=O)N2CCCCC2)[C@@]2(C)c3[nH]c4cc(CCC(=O)N(C)C)ccc4c3CCN2C1=O ?
Vif-APOBEC3G blk: inactive; Vif-A3F inh: inactive; LDHA inh: inactive; IDH1 R132H inh: inconclusive; PTHR1 ag: inactive; PINK1 expr mod: inactive; IDH1 autofl: inactive; IDH1 WT: inactive; IDH1 R132H conf: 25.1µM

What do the screens show for `Cc1ccc(CSC2=Nc3ccccc3C3=NC(CCC(=O)NCCc4ccccc4)C(=O)N23)cc1` (stereo not drawn)?
Vif-APOBEC3G blk: inactive; Vif-A3F inh: inactive; LDHA inh: inactive; IDH1 R132H inh: inconclusive; PTHR1 ag: inactive; PINK1 expr mod: inactive; IDH1 autofl: inactive; IDH1 WT: inactive; IDH1 R132H conf: inactive

What do the screens show for `COc1ccc(N=C2S/C(=C\c3ccc(OC(C)C(=O)O)c(OC)c3)C(=O)N2CCc2c[nH]c3ccccc23)cc1` (stereo not drawn)?
Vif-APOBEC3G blk: inactive; Vif-A3F inh: inconclusive; LDHA inh: inactive; IDH1 R132H inh: inconclusive; PTHR1 ag: inactive; PINK1 expr mod: inactive; IDH1 autofl: inactive; IDH1 WT: inconclusive; IDH1 R132H conf: 28.2µM

Results for Cc1cc(C)cc(N(C(=O)Cc2cccs2)C(C(=O)NC2CCCC2)c2ccc(C)o2)c1 (stereo not drawn) ?
Vif-APOBEC3G blk: inactive; Vif-A3F inh: inactive; LDHA inh: inactive; IDH1 R132H inh: 7.4µM; PTHR1 ag: inactive; PINK1 expr mod: inactive; IDH1 autofl: inactive; IDH1 WT: inactive; IDH1 R132H conf: 4µM

Results for Cc1ccccc1NS(=O)(=O)c1ccc2c(c1)-c1oncc1CO2 ?
LDHA inh: inactive

What do the screens show for `CCOC(=O)c1ccc(N2C(=O)c3n[nH]c(C)c3C2c2ccc(CC)cc2)cc1` (stereo not drawn)?
Vif-APOBEC3G blk: inactive; Vif-A3F inh: inactive; LDHA inh: inactive; IDH1 R132H inh: inconclusive; PTHR1 ag: inactive; PINK1 expr mod: inactive; IDH1 autofl: inactive; IDH1 WT: inactive; IDH1 R132H conf: inconclusive

What do the screens show for `COc1ccc(Nc2c3c(nc4ccc(NC(=O)/C=C/c5cc(OC)c(OC)c(OC)c5)cc24)CCCC3)cc1OC`?
Vif-APOBEC3G blk: inactive; Vif-A3F inh: inactive; LDHA inh: inactive; IDH1 R132H inh: inconclusive; PTHR1 ag: inactive; PINK1 expr mod: inactive; IDH1 autofl: inactive; IDH1 WT: inactive; IDH1 R132H conf: inconclusive

What do the screens show for `COc1cc2c(-c3ccccc3O)nc3c(c(C)nn3-c3ccccc3)c2cc1OC`?
Vif-APOBEC3G blk: inactive; Vif-A3F inh: inactive; LDHA inh: inactive; IDH1 R132H inh: inactive; PTHR1 ag: inactive; PINK1 expr mod: inactive

What do the screens show for `N#Cc1c(C(F)(F)F)cc(-c2ccccc2)nc1SCCc1ccccc1`?
LDHA inh: inactive

What do the screens show for `COc1ccc(C2c3c(-c4ccccc4O)n[nH]c3C(=O)N2Cc2ccco2)cc1` (stereo not drawn)?
Vif-APOBEC3G blk: inactive; Vif-A3F inh: inactive; LDHA inh: inactive; IDH1 R132H inh: inconclusive; PTHR1 ag: inactive; PINK1 expr mod: inactive; IDH1 autofl: inactive; IDH1 WT: inactive; IDH1 R132H conf: 31.6µM

Results for O=C(O)c1cccc(S(=O)(=O)N2CCN(C(c3ccccc3)c3ccccc3)CC2)c1 ?
Vif-APOBEC3G blk: inactive; Vif-A3F inh: inactive; LDHA inh: inactive; IDH1 R132H inh: inconclusive; PTHR1 ag: inactive; PINK1 expr mod: inactive; IDH1 autofl: inactive; IDH1 WT: inactive; IDH1 R132H conf: 32µM

How did Cc1cccc(/N=C/c2c(O)[nH]c3ccccc23)n1 do in these assays?
Vif-APOBEC3G blk: inactive; Vif-A3F inh: inactive; LDHA inh: inactive; IDH1 R132H inh: inactive; PTHR1 ag: inactive; PINK1 expr mod: inactive

Results for N#CC1C(=O)NC(c2ccccc2)=CC1c1ccccc1 (stereo not drawn) ?
Vif-APOBEC3G blk: inactive; Vif-A3F inh: inactive; LDHA inh: inconclusive; IDH1 R132H inh: 52.1µM; PTHR1 ag: inactive; PINK1 expr mod: inactive; IDH1 autofl: inactive; IDH1 WT: inactive; IDH1 R132H conf: 44.7µM

How did COc1c(CC=C(C)C)cc(C2CC(=O)c3c(O)cc(O)cc3O2)cc1CC=C(C)C (stereo not drawn) do in these assays?
Vif-APOBEC3G blk: inactive; Vif-A3F inh: inactive; LDHA inh: inactive; IDH1 R132H inh: 35.5µM; PTHR1 ag: inactive; PINK1 expr mod: inactive; IDH1 autofl: inactive; IDH1 WT: 39.8µM; IDH1 R132H conf: 25.1µM
